Our source for the Potency, cell viability, % of control (lower = more cytotoxic) and viability (% of control) values is PubChem BioAssay (NCATS).

The structures appear in SMILES notation. Results filed as inconclusive are left out. The source made the active and inactive calls. Unless noted, no rule for the calls is given here.

Test [1] is described as follows: Immunotoxin (HA22) sensitization/mitigation study. Vehicle arm (PBS) (AID 1159510). Also: potency is read from the fitted curve at half-maximal effect. Conditions: cancer cells viability with PBS vehicle (HA22 study); series mostly up to 46.1 µM.
Test [2] can be described thus: Immunotoxin (SS1P) sensitization/mitigation study. Vehicle arm (DMEM) (AID 1159513). Also: potency is read from the fitted curve at half-maximal effect. The following applies: cell viability with vehicle (DMEM); series mostly up to 46.1 µM.
The nature of test [3]: High-throughput drug toxicity screening in the BPDCN cell line Gen2.2 (AID 1224824).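 Also: cells exposed to compounds for 48 h before reading.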 The following applies: Gen2.2 BPDCN cells; at 45.8 µM (top of the series). In short, it runs like this:
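Readout is ATP luminescence from Gen2.2 cells after two days of drug exposure in serum-containing medium at 37 °C. Values express percent activity, with vehicle defining full signal and 9.2 uM bortezomib defining zero.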

Test [4] in a line: High-throughput drug toxicity screening in the BPDCN cell line Cal-1 (AID 1224825). The following applies: Cal-1 BPDCN cell viability, qHTS; at 45.8 µM (top of the series). The essentials:
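Percent activity derived from CellTiter-Glo luminescence, scaling DMSO to 100% and 9.2 uM final bortezomib to 0%. BPDCN Cal-1 cells (500/well, RPMI plus 10% FBS) incubated with compounds 48 hours at 37C before reading.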
In general terms: Quantitative high-throughput screening tests each substance at several concentrations.

Test [5] can be described thus: qHTS assay for measurement of the activity of small molecule inhibitors on Zika virus induced Caspase-3 activity in human iPSC derived neural progenitor cells (hNPCs) (AID 1224857; active = well fitted curve in the direction sought with a large enough effect; an effect the other way counts as inactive or inconclusive; also: % of control where 0% means no effect; nearly all actives have a fitted effect of over 65% in size). The following applies: hNPCs ZIKV-induced caspase-3/7, Caspase-Glo luminescence, 6 h; series mostly up to 45.7 µM. The essentials:
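In medium with heparin 2 ug/ml and cyclopamine 2 uM, hNPCs (350 cells/well) received compound for one hour and then Zika virus at 2 FFU/cell; caspase activity was measured by Caspase-Glo 3/7 luminescence 6 h post-infection.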

The nature of test [6]: qHTS assay for measurement of the activity of small molecule inhibitors on Zika virus induced Caspase-3 activity in human astrocytoma cells (AID 1224859; active = well fitted curve in the direction sought with a large enough effect; an effect the other way counts as inactive or inconclusive;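 also: plate controls were ZIKV-infected untreated cells for no effect and uninfected cells for full effect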). Conditions: SNB-19 ZIKV-induced caspase-3/7, luminescence, 6 h; series mostly up to 45.7 µM. In short, it runs like this: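 A cell-based luminescent caspase-3/7 assay used SNB-19 cells infected with ZIKV (2 FFU/cell) for 6 h following 1 h compound pretreatment.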

The nature of test [7]: qHTS Screen of the MIPE 4.0 Collection Against Ewings Sarcoma (RDES) (AID 1259252; active = well fitted curve in the direction sought with a large enough effect; an effect the other way counts as inactive or inconclusive;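 also: 100% = DMSO-treated cells and 0% = medium-only wells without cells; nearly all actives have a fitted effect of over 35% in size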). Conditions: RD-ES Ewing sarcoma viability, CellTiter-Glo, 48 h; series mostly up to 45.8 µM. In short, it runs like this: (§1)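 Cells plated in serum-containing RPMI (5% FBS) and treated with compound dilutions for 48 h. Readout luminescent viability; normalization relied on vehicle (no inhibition) and media-only columns (full inhibition).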

The nature of test [8]: qHTS Screen of the MIPE 4.0 Collection Against Ewings Sarcoma (TC71) (AID 1259253; active = well fitted curve in the direction sought with a large enough effect; an effect the other way counts as inactive or inconclusive;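 also: 100% = DMSO-treated cells and 0% = medium-only wells without cells; nearly all actives have a fitted effect of over 40% in size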). The following applies: TC71 Ewing sarcoma viability, CellTiter-Glo, 48 h; series mostly up to 45.8 µM. The essentials:
as §1

The nature of test [9]: qHTS Screen of the MIPE 4.0 Collection Against Ewings Sarcoma (EW8) (AID 1259255; active = well fitted curve in the direction sought with a large enough effect; an effect the other way counts as inactive or inconclusive;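 also: 100% = DMSO-treated cells and 0% = medium-only wells without cells; nearly all actives have a fitted effect of over 35% in size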). Conditions: EW8 Ewing sarcoma viability, CellTiter-Glo, 48 h; series mostly up to 45.8 µM. In short, it runs like this:
as §1

Test [10] in a line: qHTS Screen of the MIPE 4.0 Collection Against Ewings Sarcoma (TC32) (AID 1259256; active = well fitted curve in the direction sought with a large enough effect; an effect the other way counts as inactive or inconclusive;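 also: 100% = DMSO-treated cells and 0% = medium-only wells without cells; nearly all actives have a fitted effect of over 45% in size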). Conditions: TC32 Ewing sarcoma viability, CellTiter-Glo, 48 h; series mostly up to 45.8 µM. In short, it runs like this:
as §1

Test [11] in a line: Identifying Small Molecule Inhibitors of Pancreatic Cancer Stem Cells (SN12C, Adherent) (AID 1259358; active = well fitted curve in the direction sought with a large enough effect; an effect the other way counts as inactive or inconclusive;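 also: cell survival measured after 48 h of compound exposure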). Conditions: viability/growth inhibition; series mostly up to 46.1 µM. The essentials:
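Pre-formed 14-day tumor spheroids or adherent cells dosed and incubated 48 h, 37C, 5% CO2. Viability assessed by CellTiter-Glo.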

Test [12] in a line: Identifying Small Molecule Inhibitors of Pancreatic Cancer Stem Cells (Panc1, Adherent) (AID 1259362; active = well fitted curve in the direction sought with a large enough effect; an effect the other way counts as inactive or inconclusive; also: potency is read from the fitted curve at half-maximal effect). Conditions: Potency: viability; series mostly up to 46.1 µM. In short, it runs like this: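 Cytotoxicity read by CellTiter-Glo luminescence after 48 h compound exposure at 37C; percent activity scaled between DMSO-treated cells and cell-free wells. Spheroid formats used cells pre-formed 14 days in stem cell media on hydrogel.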

A short description of test [13]: P-glycoprotein substrates identified in KB-8-5-11 adenocarcinoma cell line, qHTS therapeutic library screen (AID 1346987; active = well fitted curve in the direction sought with a large enough effect; an effect the other way counts as inactive or inconclusive; also: nearly all actives have a fitted effect of over 65% in size). Conditions: KB-8-5-11 (P-gp overexpressing) viability, CellTiter-Glo, 72 h; series mostly up to 44.5 µM. In short, it runs like this: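 Compounds are pinned in dose-response onto KB-8-5-11 cells (500 cells/well, colchicine-free medium) and left 72 h at 37 degree C. CellTiter-Glo luminescence then yields AC50 values.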

The nature of test [14]: Identifying Small Molecule Inhibitors of Pancreatic Cancer Stem Cells (A2780, Spheroid) (AID 1259357; active = well fitted curve in the direction sought with a large enough effect; an effect the other way counts as inactive or inconclusive;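 also: potency is read from the fitted curve at half-maximal effect; compound exposure lasted 48 h before the ATP luminescence read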). The following applies: Potency: A2780 spheroid viability; series mostly up to 46.1 µM. The essentials: (§2)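 Viability is scored by CellTiter-Glo luminescence 48 h after dosing, expressed as percent activity against vehicle and no-cell references. Spheroid formats rely on cells cultured 14 days in stem cell media beforehand.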

The nature of test [15]: Identifying Small Molecule Inhibitors of Pancreatic Cancer Stem Cells (Panc1, Spheroid) (AID 1259359; active = well fitted curve in the direction sought with a large enough effect; an effect the other way counts as inactive or inconclusive;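 also: potency is read from the fitted curve at half-maximal effect; compound exposure lasted 48 h before reading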). Conditions: Panc1 spheroid cancer stem cell viability. In short, it runs like this: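 Endpoint: ATP-based luminescence, 48 h drug exposure. Bortezomib at 9.2 uM final as full-kill control; DMSO vehicle as negative control; activity normalized between vehicle and cell-free wells.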

A short description of test [16]: Identifying Small Molecule Inhibitors of Pancreatic Cancer Stem Cells (SN12C, Spheroid) (AID 1259360; active = well fitted curve in the direction sought with a large enough effect; an effect the other way counts as inactive or inconclusive; also: potency is read from the fitted curve at half-maximal effect). The following applies: Potency: SN12C spheroid viability; series mostly up to 46.1 µM. In short, it runs like this:
as §2

As to `Cc1cc(-c2ccc(CC(=O)Nc3ccc(-c4cccnc4)cc3)cc2)ccn1`, the Potency in [1] and in [2] was 18.7 µM (active) throughout.
On to `Fc1cc(-c2cccc3ncc(-c4cnn(C5CCNCC5)c4)nc23)cc(F)c1CN1CCOCC1`, for which the Potency in test [1] and in test [2] was 23.5 µM (active) each time.
For the compound `O=C(O)[C@H](Cc1c[nH]c2ccccc12)N1C(=O)c2ccccc2C1=O`, the Potency result in test [1] and in test [2] was “inactive” throughout.
Consider `Cc1nc(-c2ccc(-c3ccc(C(=O)N4CCc5cc6c(cc54)C4(CCN(C)CC4)CO6)cc3)c(C)c2)no1`, for which the Potency in [1] was 23.5 µM (active); in test [2], 26.4 µM (active); in [12], 16.6 µM (active). The cell viability, % of control (lower = more cytotoxic) in test [3] stood at 163%. In [4], the viability (% of control) amounted to 126%. For the same compound, the Potency result in test [5], in [6], in [7], in test [8], in [9] and in test [10] was “inactive” each time. Also, the Potency result in [11] and in [13] was “inactive” each time.
On to `CC1CC(C)C(=O)C(C(O)CC2CC(=O)NC(=O)C2)C1` (stereo unspecified), for which the Potency in test [1] is 0.054 µM (active); in [2], 0.191 µM (active); in [14], 3.82 µM (active); in [15], 2.41 µM (active); in [16], 1.71 µM (active).
Consider `CC(C)(C(=O)NCC(F)(F)C(F)(F)F)C(=O)N[C@@H]1C(=O)Nc2ccccc2-c2ccccc21`, for which the Potency result in test [1] and in test [2] was “inactive” throughout.
Turning to `CCN1CCN(CC(=O)Nc2ccc(-c3cccc4c(=O)cc(N5CCOCC5)oc34)c3sc4ccccc4c23)CC1`, the figures for the Potency in test [1] and in test [2] were 0.935 µM (active) and 1.66 µM (active), respectively.
As to `CC#C[C@]1(O)CC[C@H]2[C@@H]3CCC4=CC(=O)CCC4=C3[C@H](c3ccc(N(C)C)cc3)C[C@@]21C`, in test [2], the Potency was 23.5 µM (active).
Turning to `COCC(=O)NCC=Cc1ccc2ncnc(Nc3ccc(Oc4ccc(C)nc4)c(C)c3)c2c1`, the results for the Potency in [1] and in test [2] were 23.5 µM (active) and 18.7 µM (active), respectively.
